Screens from PubChem BioAssay.
PLK1 PBD inh = blocks phosphopeptide binding to human PLK1 polo-box domain; P53350; Plk1 PBD binding of FITC phosphopeptide, fluorescence polarization; Potency, µM, for the others: max response, negative = inhibition, most hits filed as inhibitors; hit rate 2.8% among 360,000; AID 720504; also: series mostly up to about 57 µM; nearly all actives have a fitted effect of over 65% in size
Sfp PPTase inh = blocks B. subtilis Sfp PPTase activity; Biochemical Sfp PPTase activity, qHTS; Potency, µM, for the others: largest response in the series, negative = inhibition, usual class: inhibitors; hit rate 3.5% among 310,000; AID 1490;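 also: the enzyme is Sfp with the accession as filed and its product quenches rhodamine fluorescence; 0% = enzyme reaction without inhibitor and -100% = no enzyme wells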
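With Hepes-Na pH 7.6 buffer containing 10 mM MgCl2, Sfp (15 nM) modified BHQ-2-YbbR (12.5 uM) using rhodamine-CoA (5 uM). Two reads 30 minutes apart at 525/598 nm yielded each well's rate.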
ALOX12 inh = inhibitors of human 12S-lipoxygenase ALOX12. P18054. purified 12hLO, xylenol orange hydroperoxide absorbance. Potency, µM (top dose mostly 108 µM), without a hit: at the highest dose activity change, negative = inhibition, usual class: inhibitors. hit rate 1.1% among 580,000. AID 1671190
Target sequence (P18054 whole entry, looked up): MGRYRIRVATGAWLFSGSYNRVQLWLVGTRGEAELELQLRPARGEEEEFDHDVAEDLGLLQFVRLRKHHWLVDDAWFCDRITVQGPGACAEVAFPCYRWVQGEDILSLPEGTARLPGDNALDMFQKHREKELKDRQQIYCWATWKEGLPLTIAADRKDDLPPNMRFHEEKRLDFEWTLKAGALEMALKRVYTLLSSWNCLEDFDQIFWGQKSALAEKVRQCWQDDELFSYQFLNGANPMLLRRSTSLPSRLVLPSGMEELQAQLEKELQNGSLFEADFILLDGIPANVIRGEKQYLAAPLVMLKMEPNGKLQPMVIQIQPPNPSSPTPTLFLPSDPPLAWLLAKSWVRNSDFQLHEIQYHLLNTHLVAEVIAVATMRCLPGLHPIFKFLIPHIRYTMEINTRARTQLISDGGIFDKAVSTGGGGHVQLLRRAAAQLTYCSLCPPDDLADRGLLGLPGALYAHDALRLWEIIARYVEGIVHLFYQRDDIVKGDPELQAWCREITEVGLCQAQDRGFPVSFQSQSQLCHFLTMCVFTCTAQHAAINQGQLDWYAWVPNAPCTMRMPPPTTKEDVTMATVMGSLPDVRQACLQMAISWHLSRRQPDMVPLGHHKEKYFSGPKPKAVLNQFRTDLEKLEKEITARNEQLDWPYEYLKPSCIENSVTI
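Purified human 12hLO (150 nM final) in 25 mM Hepes, 0.01% Triton X-100, pH 7.0 was preincubated 15 min at room temperature with compound. Then 40 uM arachidonic acid was added, 30 min. Hydroperoxide was read by Fe-XO absorbance ratio 573/405 nm.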
VDR inh = blocks the human vitamin D receptor; VDR-SRC2-3 peptide fluorescence polarization, 2 h; P11473; hit rate 0.93% among 400,000; Potency, µM, without a hit: max response, negative = inhibition, hits mostly inhibitors
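Two reagent solutions held at 4 deg C in the dark were dispensed, compounds pinned at 23 nl, and the mixture incubated 2 h at room temperature. Read-out: fluorescence polarization of VDR–SRC2-3 peptide binding.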
Active calls of the source: *; ? = inconclusive; . = not tested or not shown; ! = a repeat was not active; [ ] = remark or other dose. Most compounds without a hit are left out; they make up all but 4.2% or so of the library. Calls follow the shape of the dose curve; as a rule, active = well fitted curve in the direction sought with a large enough effect; inconclusive = small, poorly fitted or top-dose-only effect, or another doubt; inactive = no such curve, though single readings can be large; an effect the other way counts as inactive or inconclusive. Unless noted, % is scaled to controls: 0 for no effect and ±100 for the full control effect; potency is read from the fitted curve at half-maximal effect.

SMILES | PLK1 PBD inh | Sfp PPTase inh | ALOX12 inh | VDR inh
O=C1NC(=O)N(c2ccccc2)C(=O)/C1=C/c1ccc2c(c1)Cc1ccccc1-2 | . | 50µM* | . | .
O=C(O)CNC(=O)[C@@H](CS)Cc1ccccc1 | . | 35µM* | . | 0%
CCOc1cc(C2C(C#N)=C(N)Oc3c2c(=O)oc2ccccc32)ccc1OC(=O)c1cccs1 (configuration not stated) | 6% | 50µM* | ? | -3%
COc1cccc(NC2=NCCS2)c1 | . | . | 0% | .
O=C1NC(=O)C(=Cc2ccco2)C(=O)N1 | 4.7µM* | . | ? | 4%
Cc1ccc2c(c1)=C/C(=C\c1c(O)[nH]c(=S)[nH]c1=O)C(=O)N=2 | . | 7.1µM* | . | .
Cc1ccc(-n2c(C)cc(/C=C3/C(=O)NC(=O)N(C)C3=O)c2C)cc1 | -14% | -17% | -17% | 17%
CCC(C)N1C(=O)/C(=C\c2cc3c4c(c2)CCCN4CCC3)C(=O)NC1=S (configuration not stated) | 0.95µM* | ? | ? | ?
COc1ccc(OC)c(N2C(=O)/C(=C/c3ccco3)C(=O)NC2=S)c1 | 2.4µM* | 18µM* | . | ?
CCCN(CC#CCO)CCC | 3% | 15% | -4% | 6%
Cc1c(C=C2C(=O)NC(=O)NC2=O)c(=O)n(-c2ccccc2)n1C | ? | 3% | -17% | 4%
COc1cc2cc(c1Cl)N(C)C(=O)C[C@H](OC(=O)C(C)C)[C@]1(C)O[C@H]1[C@H](C)[C@@H]1C[C@@](O)(NC(=O)O1)[C@H](OC)C=CC=C(C)C2 | . | . | -14%[57.4 µM] | .
CCC1(c2ccc(-c3ccccc3)cc2)C(=O)NC(=O)NC1=O | 4% | -2% | 15% | -7%
[Cl-].[Cl-].[Hg+2] | . | ? | . | 2.5µM*
CNC(=O)Oc1ccccc1C1CCCCC1 | -12% | . | 7% | 6%
O=C1N(c2ccccn2)C[C@H]2CN(Cc3ccc(F)cc3)CCN12 | . | . | 64%[176 µM] | .
CC1=CC(c2ccccc2)NC(=S)N1 (configuration not stated) | ? | ? | -22% | 79µM*
CCCCCn1c(NC(=O)c2ccco2)c(C(=O)OCC)c2nc3ccccc3nc21 | ? | ? | . | 5µM*
O=C1NC(=O)C(=Cc2ccc3c(c2)OCO3)C(=O)N1 | . | 50µM* | ? | .
Cc1ccc(N2C(=O)CC(=O)NC2=O)cc1 | -10% | -16% | ? | -8%
N#CC(C#N)=C(C#N)c1ccc(Nc2ccccc2)cc1 | -17% | ? | ? | 50µM*
COc1cc(OC)c(/C=C2/C(=O)Nc3ccccc32)c(OC)c1 | . | . | . | 35%
Cc1ccc(N2C(=O)/C(=C/c3ccc(CN(CCC#N)S(C)(=O)=O)o3)C(=O)NC2=S)cc1C | . | 22µM* | . | .
CC1=Nc2ccccc2/C1=C/c1c(O)[nH]c(=O)[nH]c1=O | ? | 0% | 28µM* | 6%
O=C(O)Cc1ccccc1 | . | 2% | -12%[22.9 µM] | 9%
SMILES | PLK1 PBD inh | Sfp PPTase inh | ALOX12 inh | VDR inh
CCCCC/C=C\C/C=C\C/C=C\C/C=C\CCCC(=O)Nc1ccc(O)cc1 | . | 33% | 0% | -1%
NC1(C(=O)O)CCCc2ccc(N(CCCl)CCCl)cc21 (configuration not stated) | -10% | . | -13% | 0%
NNc1n[nH]c(=S)n1N | 9% | 2.8µM* | -71% | -21%
CCCCC/C=C\C/C=C\CCCCCCCCCC(=O)NCCO | . | -2% | . | -13%
CC1=NOC2(CCN(Cc3cc(C)on3)C2)C1 (configuration not stated) | . | . | 42%[176 µM] | .
CCCCOC1OCN(C2CCCCC2)CC1(C)C (configuration not stated) | 4% | . | -20% | .
COc1ccc(C(=O)N2CCOCC2)cc1S(=O)(=O)N1CCC(C)CC1 | -3% | 20% | -4% | 13%
CC(C)N1C(=O)NC(=O)C2(Cc3c(ccc4ccccc34)N(C)C2)C1=O (configuration not stated) | . | . | -63% | .
CCOC(=O)[C@]12Cc3c(cc(OC)c(OC)c3OC)[C@H]1N(C1CCCCC1)C(=O)c1ccccc12 | 9.5µM* | . | -71% | .
CN1C(=O)/C(=C\c2ccc(N3CCCCCC3)cc2)C(=O)NC1=S | 2.1µM* | ? | 0% | ?
CCCCC/C=C\C/C=C\C/C=C\C/C=C\CCCC(=O)NCC(=O)O | . | 79µM*! | 7%[22.9 µM] | 40µM*!
COc1ccc(Oc2cc(NC(=O)c3nn(C)cc3[N+](=O)[O-])cc([N+](=O)[O-])c2)cc1 | 1% | 9% | -1% | -13%
Cc1cc(C)c(C(=O)CN2CCOCC2)c(C)c1 | -12% | 3% | ? | 28µM*
CCOc1ccc(C=C2C(=O)NC(=S)NC2=O)cc1OCC | 8.4µM* | . | ? | 28µM*
Cc1cc(/C=C2\C(=O)NC(=O)N(Cc3ccccc3Cl)C2=O)c(C)n1-c1ccc(C(=O)O)cc1 | 11µM* | -15% | ? | ?
CCn1c(C)c(C(=O)Nc2ccc(OC)cc2)c2cc(OC)ccc21 | -8% | 11% | 4% | -17%
COc1cc2c(cc1CCc1ccccc1)N(C(=O)c1ccnn1C)CC21CCN(C(C)=O)CC1 | . | . | 3% | .
O=c1cc(C2CCNCC2)[nH][nH]1 | -2% | 9% | -5% | -10%
C=CCn1c(O)c(C(C)=NCCN2CCCCC2)c(=O)[nH]c1=O | -5% | -13% | 12% | 1%
Cn1c(=O)c2c(nc(N/N=C/c3c(O)n(C4CCCCC4)c(=S)[nH]c3=O)n2C)n(C)c1=O | ? | 71µM* | ? | ?
Cc1nc(-c2ccc(C(F)(F)F)cc2)cc([C@H]2CN3CC[C@H]2C[C@@H]3CNC(=O)CCC(=O)O)n1 | . | . | 80% | .
CCOC(=O)C12C(=O)OCC1C2c1ccccc1 (configuration not stated) | 0% | . | 18% | .
CN(C)CCCN=Cc1c(O)n(CCc2ccc(F)cc2)c(=O)[nH]c1=O | -1% | 15% | -23% | -16%
CC(=O)c1ccc(OCC(=O)N2CCCC(N3CCN(c4ccccc4C)CC3)C2)cc1 (configuration not stated) | -2% | 18% | 1% | -6%
COc1ccc(OCC(=O)N2CCN(Cc3nc4cc([N+](=O)[O-])ccc4n3C)CC2)cc1 | 30µM* | 1% | 0% | -17%
CCCCc1ccc(C(=O)O)nc1 | 3% | 28µM* | 6% | 4%
COc1ccc(CC2C(=O)NC(=O)N(c3ccccc3)C2=O)c(OC)c1 (configuration not stated) | -14% | 89µM* | -10%[57.4 µM] | 4%
CC(C)C[C@H]1C(=O)N2CCC[C@H]2[C@]2(O)O[C@](NC(=O)[C@@H]3C=C4c5cccc6[nH]cc(c56)C[C@H]4N(C)C3)(C(C)C)C(=O)N12 | ? | . | . | 79µM*
